# TcdB GH inh: TcdB glycohydrolase inhibition; TcdB glycohydrolase enzymatic assay, plate reader; inhibition, % at 9.99 µM; 0.24% of 350,000 active; in the data active = inhibition above about 10%
# RecA intein inh: blocks M. tuberculosis RecA intein splicing; inhibition, % (concentration not given with the values); P9WHJ3; 0.75% of 290,000 active; cell-free RecA intein splicing, fluorescence; in the data active = inhibition above about 30%; inconclusive = no clear call, values can overlap the other calls;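 also: 0% = vehicle wells and 100% = reference inhibitor control wells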
# FadD28 FP inh: inhibitors of Mycobacterium tuberculosis FadD28 bisubstrate binding. AID 588549. inhibition, % at 12.5 µM. 0.22% of 360,000 active. FadD28 bisubstrate probe binding, fluorescence polarization; in the data active = inhibition above about 8.5%, passing the limit was not always enough; inconclusive = no clear call, values can overlap the other calls
# UGM FP inh: Mtb UDP-galactopyranose mutase inhibition; P9WIQ1; purified UGM, fluorescence polarization probe displacement; inhibition, % at 10 µM; 0.06% of 320,000 active; AID 504406; in the data active = inhibition above about 10%, passing the limit was not always enough; inconclusive = no clear call, values can overlap the other calls
# Rv3671c protease: Rv3671c (M. tuberculosis) protease inhibition; inhibition, % at 5.96 µM; 0.048% of 320,000 active; P9WHR9; in the data active = inhibition above about 38%;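 also: extracellular domain of Rv3671c used as enzyme; 0% = enzyme with DMSO and 100% = no enzyme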
# Target sequence (P9WHR9 whole entry, looked up, the tested form may be a part): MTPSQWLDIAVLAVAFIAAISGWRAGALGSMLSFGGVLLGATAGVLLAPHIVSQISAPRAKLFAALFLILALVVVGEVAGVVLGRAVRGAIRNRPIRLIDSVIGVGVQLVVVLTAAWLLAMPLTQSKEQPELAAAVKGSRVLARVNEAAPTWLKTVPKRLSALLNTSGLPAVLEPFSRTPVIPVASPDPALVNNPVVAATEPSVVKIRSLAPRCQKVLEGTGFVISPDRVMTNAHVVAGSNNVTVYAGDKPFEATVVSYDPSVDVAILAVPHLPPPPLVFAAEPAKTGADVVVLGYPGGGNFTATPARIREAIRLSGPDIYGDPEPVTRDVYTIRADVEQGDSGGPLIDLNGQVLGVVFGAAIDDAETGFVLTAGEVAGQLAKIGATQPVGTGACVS
# Mtb BioA inh: blocks M. tuberculosis BioA enzyme activity. purified M. tuberculosis BioA enzyme, plate reader. inhibition, % at 9.99 µM. 0.096% of 360,000 active; in the data active = inhibition above about 40%; inconclusive = no clear call, values can overlap the other calls
# GFP chromophore: counter-screen: blocks GFP chromophore formation; shares compounds with RecA intein inh; cell-free GFP chromophore formation, fluorescence; 83% of 2,100 active; EC50, µM; AID 434968; call rule not given here
# * marks the source's active call; other numbers are inactive results; ? = inconclusive; · = no result given. In the library only some 0.97% were active in any assay of this set; here they are far more common.
SMILES,TcdB GH inh,RecA intein inh,FadD28 FP inh,UGM FP inh,Rv3671c protease,Mtb BioA inh,GFP chromophore
CCn1c(C)nc2cc(C(=O)N/N=C/c3ccc(OC)cc3)ccc21,0,-1,-2,-4,9,·,·
CNC(=O)C1=C[C@H](c2csc3ccccc23)C[C@H](OCc2ccc(CO)cc2)O1,-2,·,·,·,·,8,·
Cc1cc(O)c(C(C)C)cc1N=Cc1ccccc1O,1,51*,-3,1,-11,·,15*
CCNc1ccccc1CP(=O)(c1ccccc1)c1ccccc1O (stereo unspecified),-4,32*,·,6,30,·,2.2*
O=C1C=C(NCCN2CCOCC2)C(=O)c2cnccc21,·,96*,·,-1,-101,·,1*
O=C(C[C@H]1C=C[C@@H](NS(=O)(=O)c2ccc(F)cc2)[C@H](CO)O1)NCCN1CCCCC1,0,·,·,·,·,-1,·
COc1cc(/C=C/C(=O)OCC(=O)Nc2ccc3c(c2)OCCO3)ccc1O,·,1,-3,1,-13,0,·
O=C(C[C@H]1C=C[C@H](NS(=O)(=O)c2ccc(F)cc2)[C@@H](CO)O1)NCc1ccccc1F,-1,·,·,·,·,·,·
CCCC(=O)OCCNc1cc(SCCC(=O)OC)c2nonc2c1[N+](=O)[O-],·,39*,1,1,-9,·,18*
CO[C@H](CN(C)C(=O)c1ccccc1F)[C@@H](C)CN([C@H](C)CO)S(=O)(=O)c1ccc(C)cc1,0,·,·,·,·,0,·
Cc1cccc(CSc2nc3c(c(-c4cccs4)c2C#N)CN(C)CC3)c1,0,61*,0,2,7,·,25*
Cc1ccc(S(=O)(=O)NC(CC(N)=O)C(=O)O)cc1 (stereo unspecified),·,8,1,-1,0,-1,·
O=C(NCc1cccnc1)/C(=C\c1ccc(-c2cccc(Cl)c2)o1)S(=O)(=O)c1ccccc1,·,54*,-5,2,-18,-1,35*
COc1cccc2c1C(=N)c1c(O)c3c(c(O)c1C2=O)CC(O)(C(C)=O)CC3OC1CC(N)C(O)C(C)O1 (stereo unspecified),·,·,6,·,·,·,·
O=C(C[C@@H]1C[C@@H]2c3cc(NC(=O)CC4CC4)ccc3O[C@@H]2[C@@H](CO)O1)NCc1cccnc1,-2,·,·,·,·,0,·
CCCC#Cc1cnc2c(c1)C(=O)N([C@@H](C)CO)C[C@H](C)[C@@H](CN(C)C(=O)NCCC)O2,1,·,·,·,·,-2,·
Cc1ccc(S(=O)(=O)N(C(=O)c2ccncc2)c2ccc(OC(=O)c3ccncc3)c3ccccc23)c(C)c1,·,98*,-3,0,-8,1,>38
COc1ccc2c3c(n(C)c2c1)[C@H](CO)N(C(C)=O)CC31CCN(C(=O)C2CC2)CC1,-3,·,·,·,·,·,·
Cc1ccc(SC(=O)c2c(C)noc2-c2cc(C)on2)cc1,-1,61*,1,1,2,-1,26*
CC(C)[C@H](NC(=O)Nc1ccc(Oc2ccccc2)cc1)C(=O)O,·,62*,0,-4,-10,0,>38
O=C(OCC(=O)N1CCCc2ccccc21)c1ccc(S(=O)(=O)C(F)F)cc1,-4,-6,-3,0,-8,·,·
Cn1nc(-c2ccccc2)c(N2CCCCC2)cc1=O,5,3,-2,0,0,·,·
O=C1NC(=S)SC1=Cc1ccccc1Cl,3,·,-9,·,·,·,·
COCCN(C(=O)CCC(=O)Nc1cc(C)on1)C(C(=O)NC1CCCC1)c1ccccc1C (stereo unspecified),1,1,-1,3,3,·,·
O=c1cc(-c2c(F)c(F)c(F)c(F)c2F)oc2c(F)c(F)c(F)c(F)c12,·,86*,·,1,-39,·,13*
SMILES,TcdB GH inh,RecA intein inh,FadD28 FP inh,UGM FP inh,Rv3671c protease,Mtb BioA inh,GFP chromophore
COC(=O)c1ccc(-n2c(CCC(=O)O)ccc2-c2ccc(C)cc2)cc1,·,-1,2,1,-2,6,·
COC(=O)CCS(=O)(=O)c1nc(-c2ccccc2)cc(C(F)(F)F)n1,·,67*,-3,-2,0,·,11*
Cn1c(/N=C/c2c(O)ccc3ccccc23)nc2ccccc21,·,73*,3,1,-17,-1,9.1*
N#C/C(=C/c1ccc(-c2ccc(S(N)(=O)=O)cc2)o1)C(=O)Nc1ccccc1,·,-2,-5,0,-28,0,·
O=C(NC1C(=O)NNC1c1ccc(Cl)cc1)c1ccc(F)cc1 (stereo unspecified),-10,70*,-3,2,-15,·,30*
Cc1[nH]nc2c1C1(CCC(c3ccccc3)CC1)C(C#N)=C(N)O2 (stereo unspecified),·,77*,4,0,-7,1,25*
CCOc1cc(/C=C2/SC(=S)N(Cc3ccccc3)C2=O)ccc1O,-1,33*,-1,-5,-18,0,28*
CO[C@@H]1CN(C)C(=O)c2cc(NC(=O)C3CC3)ccc2OC[C@H](C)N(C(C)=O)C[C@H]1C,1,·,·,·,·,1,·
CCOC(=O)c1ccccc1Nc1cn(C(C)=O)c2ccccc12,·,5,-5,3,6,·,·
CC(C)[C@H](NC(=O)OC(C)(C)C)c1nnc(S(=O)(=O)Cc2c(F)cccc2Cl)o1,0,56*,-3,-3,10,1,23*
COc1cc(C2C(C#N)=C(N)Oc3n[nH]c(C)c32)cc2c1OCO2 (stereo unspecified),·,92*,-1,0,-4,1,4.9*
CO[C@@H]1CN(C)C(=O)c2cc(NC(=O)c3cnccn3)ccc2OC[C@@H](C)N(CCc2ccccc2)C[C@H]1C,2,·,·,·,·,-1,·
O=C(CSc1nc2ccccc2c(=O)n1-c1ccc(F)cc1)Nc1ccc(C(=O)O)cc1,-2,1,-2,1,-7,0,·
Cc1onc(-c2ccccc2)c1C(=O)n1nnc2ccccc21,·,31*,-4,-1,2,0,35*
CC[C@@H](C)[C@H](NC(=O)OC(C)(C)C)c1nnc(S(=O)(=O)Cc2cc(C)ccc2C)o1,·,·,-4,1,-8,0,·
COc1ccccc1CN1CCSCC1,1,33*,0,-1,6,·,25*
CC1=CC2=NC(=O)/C(=C\c3cc(C)n(-c4ccccc4)c3C)C(=N)N2O1,6,-5,-2,0,0,10,·
Cc1ccccc1C(=O)OC1OC(=O)C(Cl)=C1Nc1ccc(C(=O)O)cc1 (stereo unspecified),-2,1,-3,1,-8,·,·
